Screening results (PubChem)
This is a sample that favours compounds with a hit; in the whole collection about 5.4% have one here.
PNC assembly inh: blocks assembly of the perinucleolar compartment. PC3M PTB-GFP, PNC prevalence imaging, 16 h; stronger effect = lower value. activity change (PNC), negative = inhibition, % at 10 µM. 3.1% of 140,000 active;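 active = readout at or below -70, meaning at least 70% loss of cells showing the perinucleolar compartment, a nuclear body marking cancer cells; inconclusive = readout between -30 and a set limit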
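Read-out is percentage of cells bearing a perinucleolar compartment, from automated 20x imaging of fixed, Hoechst-stained PC3M PTB-GFP cells. Cells were seeded 4 h, then exposed 16 h to compound (23 nl of library stock) in duplicate plates.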
IMPase Li cell: membrane-permeable IMPase blocker, potentiated with lithium; Potency, µM (top dose mostly 59.4 µM), usual class: inhibitors; CHO-M1 cells, IP1 TR-FRET (IP-One), carbachol + lithium; 0.35% of 210,000 active; AID 1457;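 also: IP1 builds up when IMPase is blocked and the TR-FRET signal falls; nearly all actives have a fitted effect of over 50% in size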
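CHO-M1, 2000 cells/well, 16–30 h culture; cpd + low Li+, 30 min 37C; lysis with d2-IP1/Eu-anti-IP1 Ab, 10 min RT; TR-FRET 665/620 ratio and 620 channel; AC50 via Hill.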
IMPase cell inh: IMPase inhibition in cells; CHO-M1 cells, IP1 accumulation, HTRF TR-FRET ratio; inhibition (IP1 accumulation), % at 46.1 µM; 120,000 tested, under 10 active; AID 901; active = well fitted curve in the direction sought with a large enough effect in the signal ratio, not every such curve was filed as active; inconclusive = small, poorly fitted or top-dose-only effect, or a change in a side signal; inactive = no such curve, though single readings can be large or run the other way; the % refers to the signal ratio;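 also: cells stimulated with carbachol in lithium chloride buffer; higher means more IMPase inhibition seen as more IP1 and lower FRET ratio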
Target sequence (P97697 whole entry, looked up): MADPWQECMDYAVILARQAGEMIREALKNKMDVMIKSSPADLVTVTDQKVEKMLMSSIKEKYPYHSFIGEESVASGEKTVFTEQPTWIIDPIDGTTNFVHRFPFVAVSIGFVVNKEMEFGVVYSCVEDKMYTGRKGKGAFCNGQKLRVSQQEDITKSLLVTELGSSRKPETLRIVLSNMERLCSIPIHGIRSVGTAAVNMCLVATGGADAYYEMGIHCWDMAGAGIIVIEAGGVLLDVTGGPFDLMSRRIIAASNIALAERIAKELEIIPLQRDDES
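Seeded CHO-M1 cells were dosed with compound at up to 46 uM, stimulated with carbachol for 30 min, then lysed in IP-One detection reagents. Higher IP1 lowers the TR-FRET signal.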
ALOX12 inhib: 12-hLO (ALOX12) enzyme inhibition; P18054; Potency, µM (doses to about 57.1 µM), hits mostly inhibitors; AID 1452; 0.12% of 150,000 active; purified 12-hLO, xylenol orange hydroperoxide absorbance; also: nearly all actives have a fitted effect of over 55% in size
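Purified human 12hLO (150 nM final) was preincubated with compounds for 15 min at room temperature in 25 mM Hepes pH 7.0, 0.01% Triton X-100, then reacted with 40 uM arachidonic acid for 30 min. Hydroperoxide was detected with ferrous iron/xylenol orange.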
HPGD inh: blocks human HPGD enzyme activity; P15428; purified HPGD, NADH fluorescence kinetic, PGE2 substrate; Potency, µM, actives largely listed as inhibitors; 4.3% of 150,000 active; AID 894; active = well fitted inhibition curve with a large enough effect, not every such curve was filed as active; inconclusive = small, poorly fitted or top-dose-only effect, or another doubt; inactive = no such curve, though single readings can be large or run the other way
Target sequence (P15428 whole entry, looked up): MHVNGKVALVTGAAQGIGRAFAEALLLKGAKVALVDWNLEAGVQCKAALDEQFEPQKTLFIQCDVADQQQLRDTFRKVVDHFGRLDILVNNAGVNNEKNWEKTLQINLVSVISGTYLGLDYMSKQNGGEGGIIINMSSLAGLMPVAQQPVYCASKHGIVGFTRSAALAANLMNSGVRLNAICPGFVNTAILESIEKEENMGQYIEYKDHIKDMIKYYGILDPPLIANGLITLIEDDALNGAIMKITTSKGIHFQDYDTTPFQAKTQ
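20 nM HPGD preincubated 15 min at room temperature with compound in 50 mM Tris-HCl pH 8, 0.01% Tween 20. Started with 1 mM NAD+ and 30 uM prostaglandin E2; NADH fluorescence (360/450 nm) read 5 times over 30-s intervals, last minus first.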
ALOX15B inhib: 15-hLO-2 (ALOX15B) enzyme inhibition; O15296; purified 15hLO-2, xylenol orange hydroperoxide absorbance; Potency, µM (highest dose often 57.1 µM), actives largely listed as inhibitors; 0.56% of 110,000 active; AID 881; also: nearly all actives have a fitted effect of over 60% in size
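Purified human 15hLO-2 (50 nM final) preincubated with compounds 15 min at room temperature in 25 mM Hepes pH 7.5, 0.01% Triton X-100, then 45 uM arachidonic acid added for 90 min; hydroperoxide detected via ferrous/xylenol orange, 573/405 nm absorbance ratio.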
HPGD inh cf: confirmation of human HPGD inhibitors; AID 2429; recombinant HPGD, NADH fluorescence, PGE2 substrate; Potency, µM (doses to about 57.1 µM), usual class: inhibitors; shares compounds with HPGD inh; 90% of 90 active; calls by dose curve
Hits are given with their value; [ ] = remark or other dose. Unless noted, calls follow the shape of the dose curve; as a rule, active = well fitted curve in the direction sought with a large enough effect; inconclusive = small, poorly fitted or top-dose-only effect, or another doubt; inactive = no such curve, though single readings can be large; an effect the other way counts as inactive or inconclusive.

For CC(S)C(=O)NCC(=O)O (centres undefined) the results were IMPase Li cell inactive, ALOX12 inhib inactive[0.00818 µM], HPGD inh inactive and ALOX15B inhib inactive[0.0915 µM].
For O=C(NC1CCCCC1)c1cccs1 the results were PNC assembly inh inactive, IMPase Li cell inactive, IMPase cell inh inactive, ALOX12 inhib inactive, HPGD inh 31.6µM and ALOX15B inhib inactive.
CC1=C(C(=O)Nc2ccccc2)C(c2cccc([N+](=O)[O-])c2)Nc2nc3ccccc3n21 (centres undefined) was read as PNC assembly inh inconclusive, IMPase Li cell inactive, IMPase cell inh inactive, ALOX12 inhib inactive, HPGD inh inactive and ALOX15B inhib inactive.
For Cc1ccc(C)c(Cn2nnc3c(=O)[nH]c(C(=O)NCC4CCCO4)nc32)c1 (centres undefined) the results were PNC assembly inh inactive, IMPase Li cell inactive, IMPase cell inh inactive, ALOX12 inhib inactive, HPGD inh 1.3µM and HPGD inh cf 0.4µM.
Screening O=C(CCc1ccc(Oc2cc([N+](=O)[O-])cc([N+](=O)[O-])c2)cc1)N1CCCCCC1 returned PNC assembly inh inactive, IMPase Li cell inactive, IMPase cell inh inactive, ALOX12 inhib inactive, HPGD inh 0.89µM and HPGD inh cf 0.4µM.
Screening O=C(O)c1ccc(COc2ccccc2[N+](=O)[O-])o1 returned PNC assembly inh inconclusive, IMPase Li cell inactive, ALOX12 inhib inactive and HPGD inh inactive.
Screening COc1ccc(-c2noc(-c3cccc(OC)c3OC)n2)cc1 returned IMPase cell inh inactive.
`CCOC(=O)c1sc(NC(=O)CSc2n[nH]c(-c3ccccc3)n2)c(C#N)c1C` gave PNC assembly inh inactive, IMPase Li cell inactive, IMPase cell inh inactive, ALOX12 inhib inactive, HPGD inh 1µM, ALOX15B inhib inactive and HPGD inh cf 1.1µM.
CN(C)C(=O)c1ccc(-c2nc(NCc3ccccc3)c3ccccc3n2)cc1 was read as IMPase Li cell inactive, ALOX12 inhib inactive, HPGD inh inconclusive, ALOX15B inhib inactive and HPGD inh cf 14µM.
For CCC1CCCCN1C(=O)CSc1nnc(-c2ccc(OC)c(OC)c2)o1 (centres undefined) the results were IMPase cell inh inactive.
Screening COCCNC(=O)c1nc2c(nnn2Cc2cc(C)ccc2C)c(=O)[nH]1 returned PNC assembly inh inconclusive, IMPase Li cell inactive, IMPase cell inh inactive, ALOX12 inhib inactive, HPGD inh 0.2µM and HPGD inh cf 0.71µM.
`COc1ccc2cc(C(=O)N3CCCCCC3)sc(=O)c2c1OC` gave PNC assembly inh inactive, IMPase Li cell inactive, IMPase cell inh inactive, ALOX12 inhib inactive, HPGD inh 0.13µM, ALOX15B inhib inactive and HPGD inh cf 0.25µM.
For CCOc1ncccc1C(=O)OCC(=O)c1ccc(F)cc1 the results were IMPase Li cell inactive.
`CCCCCCCCCCCCC[N+](C)(C)Cc1ccccc1` gave IMPase Li cell inactive, ALOX12 inhib inactive, HPGD inh inactive and ALOX15B inhib inactive.
O=C(c1ccc(N2C(=O)C3CC=C(Cl)CC3C2=O)cc1)N1CCCCC1 (centres undefined) was read as PNC assembly inh inactive, IMPase Li cell inactive, IMPase cell inh inactive, ALOX12 inhib inactive, HPGD inh 0.5µM, ALOX15B inhib inactive and HPGD inh cf 0.25µM.
For COCCn1c(=O)c(-c2ccc(OC)cc2)nc2cnc(OCc3ccccc3)nc21 the results were IMPase Li cell inactive and ALOX15B inhib inactive.
For Cc1cc(-c2nnc3n2CCCCC3)c(C)n1-c1ccccc1 the results were PNC assembly inh inconclusive, IMPase Li cell inactive, IMPase cell inh inactive, ALOX12 inhib inactive, HPGD inh 0.16µM, ALOX15B inhib inactive and HPGD inh cf 0.089µM.
CCCCOc1ccc(Cn2c(=O)oc3ccc(C)cc32)cc1 was read as IMPase cell inh inactive.
O=[N+]([O-])c1ccc([C@@H](Nc2ccccc2)c2ccc3cccnc3c2O)cc1 was read as IMPase Li cell inactive, ALOX12 inhib inactive[11.4 µM], HPGD inh inactive and ALOX15B inhib inactive[11.4 µM].
For O=C(c1ccc(N2C(=O)C3CCCCC3C2=O)cc1)N1CCCCC1 (centres undefined) the results were PNC assembly inh inactive, IMPase Li cell inactive, ALOX12 inhib inactive, HPGD inh 1µM and HPGD inh cf 0.56µM.
`COc1ccc(CC(=O)NNC(=S)Nc2ccc(Br)cc2)cc1` gave PNC assembly inh inactive, IMPase Li cell inactive, IMPase cell inh inactive, ALOX12 inhib inactive, HPGD inh inactive and ALOX15B inhib inactive.
`NS(=O)(=O)c1cc2c(cc1Cl)=NC(CCC(=O)O)=NS=2(=O)O` gave IMPase Li cell inactive, ALOX12 inhib inactive[11.4 µM], HPGD inh inactive and ALOX15B inhib inactive[11.4 µM].
`CC1=CCC2C(=O)N(c3ccc(C(=O)N4CCCCCC4)cc3)C(=O)C2C1` (centres undefined) gave PNC assembly inh inactive, IMPase Li cell inactive, IMPase cell inh inactive, ALOX12 inhib inactive, HPGD inh 1.4µM, ALOX15B inhib inactive and HPGD inh cf 0.79µM.
For O=c1c2ccccc2sn1-c1cc(S(=O)(=O)N2CCOCC2)ccc1N1CCCC1 the results were PNC assembly inh -108, IMPase Li cell inactive, IMPase cell inh inactive, ALOX12 inhib 0.5µM, HPGD inh 0.22µM, ALOX15B inhib 1µM and HPGD inh cf 2.5µM.
Screening COC(=O)N1C(C2CC2)=Cc2ccccc2C1CC(C)=O (centres undefined) returned IMPase Li cell inactive, ALOX12 inhib inactive[11.4 µM] and HPGD inh inactive.
For COc1ccc2c(C)cc(SCC#N)nc2c1 the results were PNC assembly inh inactive, IMPase Li cell inactive, IMPase cell inh inactive, ALOX12 inhib inactive, HPGD inh inactive and ALOX15B inhib inactive.
CC(C)[C@](N)(C(=O)O)c1ccccc1 was read as IMPase Li cell inactive, ALOX12 inhib inactive[11.4 µM], HPGD inh inactive and ALOX15B inhib inactive[11.4 µM].
COc1ccc(N2CCN(C(=O)c3ccc(CSc4ccccc4)cc3)CC2)cc1 was read as PNC assembly inh inactive, IMPase Li cell inactive, ALOX12 inhib inactive, HPGD inh inactive and HPGD inh cf inactive.
For COc1ccc(/C=C/C2=C[C@]3(C)C[C@]2(C)[C@H](c2ccc(OC)cc2)CC3=O)cc1 the results were IMPase Li cell inactive, ALOX12 inhib inactive and HPGD inh inactive.
CN(C)C(=O)c1ccc(-c2nc(N(C)C)c3ccccc3n2)cc1 was read as IMPase Li cell inactive, ALOX12 inhib inactive, HPGD inh 0.32µM, ALOX15B inhib inactive and HPGD inh cf 2.5µM.
